High-throughput results as filed in PubChem BioAssay.
The list is not random: actives were taken first. Their share in the collection is about 6%.
D1 ag: human D1 receptor agonism | HEK293 T-REx D1 cells, calcium flux, agonist mode | P21728 | 360,000 tested, 1% active | activation, % at 2 µM | AID 504660; in the data active = activation above about 30%; note: 0% is about no effect
Target sequence (P21728 whole entry, looked up): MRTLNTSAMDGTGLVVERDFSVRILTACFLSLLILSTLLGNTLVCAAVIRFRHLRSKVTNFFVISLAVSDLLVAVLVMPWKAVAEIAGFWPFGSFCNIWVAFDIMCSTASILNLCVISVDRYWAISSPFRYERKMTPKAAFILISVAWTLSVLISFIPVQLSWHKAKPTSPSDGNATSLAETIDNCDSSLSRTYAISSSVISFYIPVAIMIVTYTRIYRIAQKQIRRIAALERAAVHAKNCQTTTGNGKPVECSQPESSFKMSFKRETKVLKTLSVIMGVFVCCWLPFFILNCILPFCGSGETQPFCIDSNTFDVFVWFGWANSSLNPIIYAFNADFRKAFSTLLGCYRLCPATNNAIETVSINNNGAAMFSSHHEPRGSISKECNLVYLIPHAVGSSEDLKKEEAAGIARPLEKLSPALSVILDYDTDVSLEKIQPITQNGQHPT
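Tetracycline-induced HEK293 TREx D1 cells, force-coupled to calcium signalling, were dye-loaded with a no-wash calcium kit. Compound was pin-added after a 10 s baseline. Fluorescence was read kinetically at 1 cycle/s for 180 s, with calcium rises flagged as agonism.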
D1 PAM: human D1 dopamine receptor positive modulation | 360,000 tested, 0.036% active | potentiation, % at 10 µM | AID 504651 | P21728 | HEK293 TREx D1 cells, calcium flux, dopamine EC20 potentiation; in the data active = potentiation above about 30%; note: 0% is about no effect
DRD3 agonist: agonists of human D3 dopamine receptor. D3R DiscoveRx beta-arrestin cells, luminescence, 90 min. AID 652048. P35462. 410,000 tested, 0.58% active. max activation, %; in the data active = max activation above about 30%; note: 0% is about no effect
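Agonist-mode cell screen: cells plated at 1500/well and incubated overnight at 37 °C, then exposed to library compounds for 90 min at 37 °C. Detection reagent was added for 30–60 min at room temperature, and luminescence was read.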
D3 antag: blocks the human D3 dopamine receptor; P35462; D3R cells, DiscoveRx beta-arrestin luminescence, antagonist mode; stronger effect = lower value; max response, negative = inhibition, %; 360,000 tested, 2.5% active; AID 652054; in the data active = max response below about -50%; inconclusive = no clear call, values can overlap the other calls; note: % is set by controls: 0 for no effect and ±100 for the full control effect
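Cells plated overnight at 1500 cells/well, then exposed to library compounds with dopamine controls for 90 minutes at 37 degrees C. DiscoveRx reagent added for 30–60 minutes at room temperature; luminescence read, quantitative HTS format.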
D1 antag: blocks dopamine activation of the human D1 receptor | P21728 | 360,000 tested, 3.2% active | HEK293 TREx D1 cells, calcium flux, dopamine EC80; stronger effect = lower value | AID 504652 | activity change, negative = inhibition, % at 10 µM; in the data active = activity change below about -30%; note: % is set by controls: 0 for no effect and ±100 for the full control effect
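Allosteric or orthosteric antagonism assessed as attenuation of the calcium response to EC80 dopamine, added 180 s after compound, in induced HEK293 Trex D1 cells loaded with no-wash calcium dye.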
An asterisk follows results filed as active.

For O=c1nc(-c2ccccc2)c2cc(SC(F)F)ccc2[nH]1 the results were D1 ag 0, D1 PAM 0, DRD3 agonist 36*, D3 antag 3 and D1 antag 13.
CCCc1cc(=O)[nH]c2nnc(SCC(=O)Nc3ccc(OC)cc3)n12 was read as D1 ag 2, D1 PAM -1 and DRD3 agonist 1.
Screening O=C(CCC(=O)N/N=C/c1ccc(Br)s1)NCc1ccccc1 returned D1 ag 0, D1 PAM -8, DRD3 agonist 1, D3 antag 13 and D1 antag -11.
`Clc1ccc2nc(-c3ccccn3)c(Nc3ccc4c(c3)OCO4)n2c1` gave D1 ag 1, D1 PAM -2, DRD3 agonist -18, D3 antag -60* and D1 antag 1.
COc1ccc2[nH]c3nc(SCC(=O)Nc4cccc(NC(C)=O)c4)nnc3c2c1 was read as D1 ag 0, D1 PAM -5, DRD3 agonist 1, D3 antag 1 and D1 antag 5.
For COc1cc(C(=O)NNC(=S)NC(=O)c2ccccc2C)cc(OC)c1OC the results were D1 ag 47*, D1 PAM -8, DRD3 agonist 6, D3 antag 9 and D1 antag 19.
For O=C(NCc1ccco1)c1ccc2c(c1)N(Cc1ccccc1)CCS2 the results were D1 ag 4, D1 PAM -10, DRD3 agonist -2, D3 antag -20 and D1 antag -14.
Screening O=C(Cc1ccccc1)Nc1ccc(N2CCN(Cc3ccccc3F)CC2)cc1 returned D1 ag 2, D1 PAM -6, DRD3 agonist -3, D3 antag -52* and D1 antag 6.
`COc1ccc(-c2nnc(SCC(=O)NC3CCCC3)n2C)cc1` gave D1 ag 2, DRD3 agonist 28, D3 antag 0 and D1 antag -2.
For CCOC(=O)CSc1nnc(CNc2ccc(Cl)cc2)n1-c1ccccc1 the results were D1 ag 7, D1 PAM 0, DRD3 agonist -4, D3 antag -11 and D1 antag -52*.
Cc1c(C(=O)N2CCCC2)oc2c1-c1nn(CC(=O)NCCCN3CCCCC3C)cc1CC2 (centres undefined) was read as D1 ag 3, D1 PAM -1, DRD3 agonist 2, D3 antag -10 and D1 antag -8.
For CCN1CCN(CCNC(=O)c2ccc3nc(-c4cccc(C)c4)c(-c4cccc(C)c4)nc3c2)CC1 the results were D1 ag 63*, D1 PAM -3, DRD3 agonist 16, D3 antag 1 and D1 antag -6.
COC(=O)NC1c2ccccc2Oc2ccccc21 was read as D1 ag 75*, D1 PAM -8, DRD3 agonist -24, D3 antag -20 and D1 antag 0.
For Cn1c(Cc2nc(-c3cnccn3)no2)nnc1SCC(=O)Nc1ccccc1 the results were D1 ag 0, D1 PAM 4, DRD3 agonist -12, D3 antag -26 and D1 antag -87*.
`COC(=O)C1=C(C)N(Cc2ccc(OC)cc2)C(=O)/C1=C\c1ccco1` gave D1 ag 2, D1 PAM -10, DRD3 agonist 1, D3 antag 0 and D1 antag -34*.
`Cc1cccn2c(=O)cc(COc3cccc(NC(=O)COc4ccccc4)c3)nc12` gave D1 ag 6, D1 PAM -3, DRD3 agonist -17 and D1 antag -5.
Screening Cc1ccc(NC(=O)c2ccc(F)c(S(=O)(=O)N3CCc4ccccc4C3)c2)cc1F returned D1 ag 4, D1 PAM -1, DRD3 agonist -1 and D1 antag 3.
CCOC(=O)c1sc(NC(=O)c2ccc(C)s2)cc1C was read as D1 ag -1, D1 PAM -6, DRD3 agonist -4, D3 antag -29 and D1 antag 25.
For COc1cc(OC)c(NC(=S)Nc2cccc(C(C)=O)c2)cc1Cl the results were D1 ag 4, D1 PAM -8, DRD3 agonist -10, D3 antag -60* and D1 antag -10.
For COc1ccc(-n2nnc(-c3nc(-c4ccc5c(c4)OCO5)no3)c2C)cc1Cl the results were D1 ag 2, D1 PAM -3, DRD3 agonist 8 and D1 antag -11.
For CC(C)(C)n1c(O)c2ccc(C(=O)N=NC(=O)c3ccccc3)cc2c1O the results were D1 ag 9, D1 PAM 0, DRD3 agonist -8, D3 antag -15 and D1 antag -31*.
`O=C(NCc1cccs1)C1CCN(C(=O)N2CCOc3ccc(Cl)cc32)CC1` gave D1 ag 7, D1 PAM 4, DRD3 agonist 6 and D1 antag 5.
`CCN(CC)c1ccc2c(O)cc(=O)oc2c1` gave D1 ag 1, D1 PAM -2, DRD3 agonist -3, D3 antag 8 and D1 antag -8.
COc1ccc(S(=O)(=O)Nc2ccc(NC(C)=O)cc2)cc1 was read as D1 ag 2, D1 PAM -1, DRD3 agonist -18, D3 antag -16 and D1 antag -15.
N#Cc1cccc(NC(=O)COC(=O)Cn2nc(-c3ccccc3)oc2=O)c1 was read as D1 ag 18, DRD3 agonist -4, D3 antag -23 and D1 antag -85*.
For CN(C)CCCN(C(=O)C1=COCCO1)c1nc2ccc(Br)cc2s1 the results were D1 ag 68*, D1 PAM -3, DRD3 agonist -12, D3 antag -15 and D1 antag -41*.
COc1ccc(/C=N/NC(=O)c2ccc(C)cc2)cc1CN1CCN(c2ccc(F)cc2)CC1 was read as D1 ag 0, D1 PAM -4, DRD3 agonist -13, D3 antag -10 and D1 antag -16.
For CC1CCOC2(O1)C(=O)N(CN1CCN(c3cccc(Cl)c3)CC1)c1ccccc12 (centres undefined) the results were D1 ag 3, D1 PAM -15, DRD3 agonist -15, D3 antag -57* and D1 antag -6.
COc1cc2[nH]c(C(=O)NCc3ccccc3)cc2c(OC)c1OC was read as D1 ag 1, D1 PAM -9, DRD3 agonist -10, D3 antag -105* and D1 antag -36*.
For COC(=O)c1ccc(NC(=O)CC2C(=O)N(c3ccc(Cl)cc3)C(=O)N2Cc2ccco2)cc1 (centres undefined) the results were D1 ag 2, D1 PAM -3, DRD3 agonist -1 and D1 antag -14.
